The full list was thinned out, with hits kept by preference.
SF1 inhibitor – SF-1 (human) inhibition | AID 525 | actives 0.55% (n = 65,000) | CHO-K1 Gal4-SF-1 LBD luciferase reporter | inhibition, % at 10 µM;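 active = inhibition above the mean inhibition of all tested compounds plus 3 SD, cut at about 48% in these data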
Target sequence (Q13285 whole entry, looked up, the tested form may be a part): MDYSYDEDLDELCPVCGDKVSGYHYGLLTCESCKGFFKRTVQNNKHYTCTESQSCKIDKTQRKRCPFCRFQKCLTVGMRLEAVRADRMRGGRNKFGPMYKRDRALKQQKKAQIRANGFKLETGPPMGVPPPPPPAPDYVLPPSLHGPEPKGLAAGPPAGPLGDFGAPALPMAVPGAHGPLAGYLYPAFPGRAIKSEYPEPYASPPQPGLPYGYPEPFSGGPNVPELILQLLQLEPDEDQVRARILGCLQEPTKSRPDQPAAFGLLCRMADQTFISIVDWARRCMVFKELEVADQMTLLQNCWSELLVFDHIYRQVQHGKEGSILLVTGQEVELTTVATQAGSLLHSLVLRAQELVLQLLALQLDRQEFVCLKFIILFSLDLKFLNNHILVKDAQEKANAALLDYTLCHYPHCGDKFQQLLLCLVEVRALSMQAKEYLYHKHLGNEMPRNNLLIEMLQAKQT
Each line names hits and unclear results; the compound was inactive in the other large screens.

COc1cccc(Cn2c(-c3nonc3N)nc3ccccc32)c1	none
Cc1cc(C)n(-c2nc(C)nc3sc4c(c23)CCC(C)C4)n1 (configuration not stated)	none
O=S(=O)(N1CCCCCC1)N1CCN(S(=O)(=O)N2CCOCC2)CC1	none
COc1cccc(-c2nc(-c3ccc(NC(=O)c4cccnc4)cc3)no2)c1	none
CC(C)CC1NC(=O)N(CC(=O)c2ccc3c(c2)OCCO3)C1=O (configuration not stated)	none
CCc1ccc2nc(NC(=O)c3cc(C)on3)sc2c1	none
O=C(NCCN1CCCCCC1)C1CCC(CNS(=O)(=O)c2cccc3cccnc23)CC1 (configuration not stated)	none
CCn1ncc(C2=NOC(C(=O)N3CCC(C(N)=O)CC3)C2)c1C (configuration not stated)	none
O=C(CSC1=NCCS1)Nc1ccnc2ccccc12	SF1 inhibitor 66.9
Clc1ccc(OCc2nc(-c3ccncc3)no2)c(Cl)c1	none
N#Cc1c(NC(=O)CSc2ncn[nH]2)sc2c1CCCCC2	SF1 inhibitor 88.2
CCc1ccc(-c2nnn(CCC(=O)OC)n2)cc1	SF1 inhibitor 52
Cc1nn(-c2nc3ccccc3s2)c(N)c1Sc1ccc(F)cc1	none
CC(C)(C)n1ncc2c(=O)n(CC(=O)NCc3ccccc3Cl)cnc21	none
COc1ccccc1NC(=O)CSc1nnc(-c2ccc(C)cc2)o1	none
COc1ccc(Cl)cc1N(C)C(=O)CCNC(=O)Cn1cnc2ccccc2c1=O	none
FC(F)(F)c1ccc(N2CCN(c3cc(-c4ccccc4)nc4ncnn34)CC2)nc1	SF1 inhibitor 71.1
C=CCN(C(=O)Cn1nnc2ccccc21)C(C(=O)NCCOC)c1ccc(OC)cc1OC (configuration not stated)	none
Cn1cccc1CNC(=O)Nc1ccc(Cl)c(Cl)c1	none
CCc1c(C)nc2ncnn2c1NCCc1ccc(OC)cc1	SF1 inhibitor 85.2
CCCCn1cnc2c(cnn2-c2ccc(Cl)cc2)c1=O	none
COc1cccc(CNC(=O)c2nnn(CC(=O)Nc3ccc(C)c(C)c3)c2N)c1	SF1 inhibitor 56
O=C(Nc1ccc2c(c1)OCCO2)c1cnc2n(c1=O)CCS2	none
Brc1ccc(-c2nc(-c3cccnc3)no2)o1	none
CCc1cc2c(=O)c(-c3nc4ccccc4[nH]3)coc2c(CN2CCCC(C)C2)c1O (configuration not stated)	none
CC(C)(C)n1ncc2c(=O)n(CC(=O)NCc3ccc(F)cc3)cnc21	none
COc1c(C)cccc1C(=O)Nc1ccc(CN2CCOCC2)cc1	none
O=C1CCCC2=C1C(c1ccco1)Nc1ccc3ccccc3c12 (configuration not stated)	none
O=C(COC(=O)C1CCCN1S(=O)(=O)c1ccc(Cl)cc1)Nc1ccc2c(c1)OCO2 (configuration not stated)	none
Cn1c(=O)c2cc(S(=O)(=O)NCCC(=O)NCCC3=CCCCC3)ccc2n(C)c1=O	none
CCOc1ccc(NS(=O)(=O)c2ccc(SC)cc2)cc1	none
O=C(O)CSc1ccccn1	none
O=C(NC1CCCCCC1)C1CCN(C(=O)Cc2ccccc2)CC1	none
CN1CCN(C2=C(Cl)C(=O)N(c3cccc(Cl)c3)C2=O)CC1	none
Oc1c(CN2CCCCC2)cc(COCc2ccccc2)c2cccnc12	SF1 inhibitor 88.7
Cc1csc(NC(=O)c2cnc3ccccn3c2=O)n1	none
COc1ccc(NC(=O)c2ccco2)c(NC(=O)Cc2cccs2)c1	none
COc1ccc(-c2nnc(SCCC(=O)O)n2C)cc1OC	none
CCn1c(SCC(=O)Nc2nc(-c3ccc(C)cc3)cs2)nnc1-c1ccccc1O	none
O=C1NC(c2ccccc2)(C(F)(F)F)SC2=CCCCCN12 (configuration not stated)	none
Cc1cc(N2CCN(c3nnnn3-c3ccccc3)CC2)n2ncnc2n1	none
O=C(O)c1ccc(COc2c(F)c(F)cc(F)c2F)cc1	none
CC(NC(=O)Nc1nnc(C(F)(F)F)s1)(C(F)(F)F)C(F)(F)F	SF1 inhibitor 93.9
NC(=O)C1CCC(NC(=O)OCc2ccccc2)CC1 (configuration not stated)	none
CCOC(=O)c1ccc(NC(=O)CSCc2ccco2)cc1	none
O=c1cc(N2CCN(c3ccccc3)CC2)[nH]c(=O)n1C1CCCCC1	SF1 inhibitor 52
O=C(CN1C(=O)CSC1=O)Nc1ccc(F)c(F)c1F	none
COC(=O)c1ccc(Oc2cc(C)nc(SC)n2)cc1	none
CNC(=O)Cn1c(=O)n(C)c2ccccc21	none
O=C(OCc1nc2ccccc2s1)c1cnccn1	none
CCOC(=O)CSc1n[nH]c(-c2cccnc2)n1	none
CCN1C(=S)SC(=O)C1=C1C=C(C)N(CCOC)C(C)=C1	none
CCN(CC)S(=O)(=O)c1ccc2oc(C(=O)NCC3COc4ccccc4O3)c(C)c2c1 (configuration not stated)	none
CN(C(=O)c1cnc2n(c1=O)CCS2)C1CCCCC1	none
CCCCN(CC)Cc1ccc(CNC(=O)Nc2ccc(OC)cc2OC)o1	none
COC(=O)CCc1c(C)[nH]c(C(=O)OCc2ccccc2)c1C	none
CCOC(=O)C(NC(=O)Nc1ccc(F)cc1)(OCC)C(F)(F)F (configuration not stated)	none
Cc1cccc(NC(=O)CSc2nnc(-c3cc(C)n(-c4ccccc4)c3C)o2)c1C	SF1 inhibitor 73
COC(=O)C1CCN(C(=O)NC(C)(C)C)CC1	none
Cc1ccc2[nH]c3c(N4CCN(Cc5ccc6c(c5)OCO6)CC4)ncnc3c2c1	SF1 inhibitor 73
Cc1ccc(Nc2nc3nonc3[nH]c2=O)cc1	none
O=C(Nc1ccccc1)c1cccc(-c2nnc(-c3ccccc3)o2)c1	SF1 inhibitor 63
COCc1cc(CN2CCCC2)c(O)c2ncccc12	SF1 inhibitor 49.8
COc1nc(C)nc2c1sc(=S)n2C	none
Cc1ccc(NC(=O)CSC2=C(C#N)C(c3ccc4c(c3)OCO4)C3=C(CCCC3=O)N2)c(C)c1 (configuration not stated)	none
COc1ccc(-n2ccnc2SCC(=O)NCc2ccc3c(c2)OCO3)cc1	none
CS(=O)c1nc(-c2ccc(Br)cc2)cc(-c2ccccc2)c1C#N (configuration not stated)	SF1 inhibitor 61.1
CNC(=O)CCc1nc(-c2ccc(C(C)(C)C)cc2)no1	SF1 inhibitor 87.6
COc1ccccc1CC1(C)NC(=O)N(CC(=O)N2CC(C)OC(C)C2)C1=O (configuration not stated)	none
Cc1ccc(OCCSc2nnc(-c3ccncc3)n2C)cc1	none
CCC(=O)Nc1nc2ccc3nc(C)sc3c2s1	none
Cc1cc(C)n(C(=O)CCNC(=O)c2ccccc2Br)n1	none
C/C(NCc1cccnc1)=C(\C#N)C(=O)NCc1ccccc1	none
CN(C1CCS(=O)(=O)C1)S(=O)(=O)c1ccc(C2CCCCC2)cc1 (configuration not stated)	none
Clc1ccc(OCCN2CCN(c3ncnc4sccc34)CC2)cc1	SF1 inhibitor 89.7
O=S(=O)(Nc1ccc2c(c1)nc1n2CCOC1)c1ccc(Cl)cc1	none
Cc1c(C(=O)Nc2ccccn2)oc2ccccc12	none
CCCc1noc(-c2ccc(-c3ccccc3)cc2)n1	none
Cc1ccc(-c2nc(-c3ccccn3)no2)cc1Cl	SF1 inhibitor 85.8
CCOC(=O)c1sc2nc(NC(=O)COc3ccccc3)sc2c1C	none
CCc1ccc(-c2nc(CSCC(=O)N3CCN(c4ncccn4)CC3)c(C)o2)cc1	SF1 inhibitor 51
COc1cccc(C(=O)N2CCN(Cc3cccc(F)c3)CC2)c1	none
COCCOC(=O)C1=C(C)N=C2SCCC(=O)N2C1c1ccc(C(=O)OC)cc1 (configuration not stated)	none
O[C@@H]1C2CCCC1[C@]1(O)CCCCC1C2 (some centres not stated)	none
Cc1ccc(C)c(N2CCN(C(=O)CCCn3c(=S)[nH]c4cc5c(cc4c3=O)OCO5)CC2)c1	none

Bioassay records from PubChem.
